In the library only some 2% were active in any assay of this set; here they are far more common.
DAGLB inhibitor – DAGLB lipase inhibitors, primary screen, biochemical, fluorescence, HTS; inhibition, % at 5.17 µM; 340,000 compounds, 0.059% hits; HEK293T DAGLB membrane lysate, EnzChek fluorogenic substrate; in the data active = inhibition above about 34%;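 also: 0% = enzyme with vehicle and 100% = wells lacking enzyme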
ARNT TACC3 PPI – disruptors of ARNT/TACC3 protein interaction, primary screen, biochemical, AlphaScreen, single concentration. AlphaScreen His-ARNT PAS-B/GST-TACC3 binding, luminescence; TACC3 fragment carries E629A point mutation. Transforming acidic coiled-coil-containing protein 3 (Homo sapiens), Q9Y6A5. inhibition, % at 9.99 µM. 390,000 compounds, 0.66% hits;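 active = mean inhibition of replicates at least 50% and at least half of replicates each reaching 50%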;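 also: 0% = complete ARNT plus TACC3 wells and 100% = ARNT alone without TACC3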
HGIII-sPLA2 inh – human group III sPLA2 inhibitors, primary screen, biochemical, QFRET, BODIPY PC-A2 liposome substrate | inhibition, % at 12.2 µM | QFRET BODIPY PC-A2 liposome hydrolysis, fluorescence | AID 743126, 2013 | 370,000 compounds, 0.56% hits | Group 3 secretory phospholipase A2 (Homo sapiens), Q9NZ20;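 active = inhibition above mean plus 3 SD of compounds lying within the high and low control bounds, cut at about 19% in these data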;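 also: 0% = median of test compound wells and 100% = no enzyme DMSO wells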
NadD block – inhibitors of S. aureus NadD, primary screen, biochemical, colorimetric, uHTS; purified NadD enzyme, colorimetric absorbance read-out; inhibition, % at 20 µM; 360,000 compounds, 0.78% hits; in the data active = inhibition above about 26%
Neddyl block – inhibitors of cullin neddylation, primary screen, biochemical, TR-FRET, uHTS, NAE and Ubc12; 360,000 compounds, 0.58% hits; NEDD8-conjugating enzyme Ubc12 (Homo sapiens) + NEDD8-activating enzyme E1 regulatory …; inhibition, % at 25 µM; AID 651699, 2012; in the data active = inhibition above about 36%
Target sequence (P61081 whole entry, looked up): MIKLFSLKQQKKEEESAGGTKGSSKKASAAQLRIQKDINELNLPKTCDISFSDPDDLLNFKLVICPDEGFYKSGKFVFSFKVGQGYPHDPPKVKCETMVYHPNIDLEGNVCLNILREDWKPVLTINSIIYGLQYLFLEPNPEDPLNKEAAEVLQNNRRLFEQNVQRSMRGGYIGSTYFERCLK
Target sequence (Q13564 whole entry, looked up): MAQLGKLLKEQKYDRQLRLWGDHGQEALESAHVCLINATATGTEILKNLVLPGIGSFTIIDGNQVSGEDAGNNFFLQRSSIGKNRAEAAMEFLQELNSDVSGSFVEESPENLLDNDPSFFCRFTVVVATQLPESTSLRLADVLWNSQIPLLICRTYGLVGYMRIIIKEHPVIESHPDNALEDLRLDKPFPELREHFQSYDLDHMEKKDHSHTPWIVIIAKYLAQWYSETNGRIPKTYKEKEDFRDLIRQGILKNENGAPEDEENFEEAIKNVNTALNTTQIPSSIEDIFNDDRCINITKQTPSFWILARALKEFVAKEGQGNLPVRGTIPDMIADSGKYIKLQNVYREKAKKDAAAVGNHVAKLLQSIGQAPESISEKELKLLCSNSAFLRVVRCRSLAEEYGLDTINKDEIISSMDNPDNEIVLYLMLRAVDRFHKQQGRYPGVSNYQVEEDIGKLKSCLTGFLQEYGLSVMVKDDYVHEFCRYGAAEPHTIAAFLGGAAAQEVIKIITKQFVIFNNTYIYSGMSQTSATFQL
* hit, by the source's call; / = not tested or not shown; ! = a repeat was not active.

SMILES	DAGLB inhibitor	ARNT TACC3 PPI	HGIII-sPLA2 inh	NadD block	Neddyl block
CC1(C)Cc2c(sc(NC(=O)c3ccccc3)c2C(=O)O)CO1	2.4	-2.8	-2.8	3.2	16.5
CC1CCc2sc(NC(=O)c3ccc(N4C(=O)CCC4=O)cc3)c(C(N)=O)c2C1 (configuration not stated)	5.0	-2.1	-0.9	-9.4	42.8*
COc1cccc(-c2ccc3c(c2)O[C@@H](CN(C)C(=O)C2CCC2)[C@H](C)CN([C@@H](C)CO)S3(=O)=O)c1	/	6.1	/	/	/
O=C(C[C@@H]1CC[C@H]2[C@@H](COC[C@H](O)CN2C(=O)Nc2ccc(C(F)(F)F)cc2)O1)NCCc1ccncc1	/	0.5	/	/	/
CCOC(=O)Cc1cc(=O)n2[nH]c(C)c(-c3ccc(OC)cc3)c2n1	1.1	12.4	-22.1	5.1	41.7*
CCOC(=O)N1CCN(Cc2cc(Cl)c3cccnc3c2O)CC1	/	/	-7.4	/	/
O=C(NC1CCCCC1)N[C@@H]1CC[C@H](CCNS(=O)(=O)c2ccc(F)cc2)O[C@@H]1CO	/	3.4	/	/	/
Cn1c(=O)c(Nc2ccc(O)cc2)c2c3c(cccc31)C(=O)c1ccccc1-2	43.8*	10.4	-70.9	25.9	-112.7
CCN1/C(=C/c2ccc3cc(C)ccc3[n+]2CC)Sc2ccc3sccc3c21	-2.7	-5.5	/	43.6*	13.3
CN1CCN(CC(=O)Nc2ccccc2[N+](=O)[O-])CC1	0.6	-2.0	-2.5	-0.3	-22.6
COCCNc1nc(=S)[nH]c2cc(OC)c(OC)cc12	-2.5	58.7*	6.5	-1.5	3.3
CCC1=NN2C(=N)/C(=C\c3ccc(OCc4cc(=O)n5nc(CC)sc5n4)c(OC)c3)C(=O)N=C2S1	0.7	/	-10.9	43.8*	-2.2
COc1cccc(/C=N/NC(=O)Cn2ccnc2C)c1	-1.3	/	-1.5	0.7	0.5
COCC(=O)Nc1ccc2c(c1)C(=O)N(C)[C@H]1CC[C@H](CC(=O)Nc3cn(C)nc3C)O[C@H]1CO2	/	3.6	/	/	/
CC(NC(=O)c1ccccc1O)c1ccccc1 (configuration not stated)	-3.0	-8.4	-1.8	0.3	46.3*
CCC(=O)Nc1ccc2c(c1)C(=O)N(C)C[C@H](OC)[C@@H](C)CN(C(=O)c1ccc(F)cc1)[C@@H](C)CO2	/	0.9	/	/	/
COc1ccccc1-c1nnc(NC(=O)c2ccc(S(=O)(=O)N(C)CC3CCCO3)cc2)o1 (configuration not stated)	1.3	31.8	-17.8	12.8	2.8
COc1cc(-c2cc(=O)c3c(O)c(OC)c(OC)c(O)c3o2)ccc1O	0.5	0.7	1.6	5.7	-8.3
CN1c2ccc(-c3ccc(C#N)cc3)cc2[C@@H]2[C@@H](CCN2C(=O)CC2CC2)[C@H]1CO	/	-16.1	/	/	/
CCCC1=NN2C(=N)/C(=C\c3cc(C)n(-c4cc(C)cc(C)c4)c3C)C(=O)N=C2S1	7.4	/	-18.9	37.4*	37.3
c1ccc(CN2CCC(N3CCC(N4CCCCCC4)CC3)CC2)cc1	0.5	3.2	/	-3.8	6.7
C[C@H]1CN([C@@H](C)CO)S(=O)(=O)c2ccc(C#Cc3cccc(F)c3)cc2O[C@H]1CN(C)CC1CC1	/	13.3	/	/	/
CCCNC(=O)[C@@H]1[C@@H](CO)[C@@H]2Cn3c(ccc(C4=CCCC4)c3=O)[C@@H]2N1C(=O)c1cnccn1	/	0.5	/	/	/
C[C@@H]1CN([C@H](C)CO)C(=O)c2cc(NS(C)(=O)=O)ccc2O[C@@H](C)CCCCO[C@H]1CN(C)C(=O)Nc1ccc(F)cc1	/	-7.4	/	/	/
Cc1cc(Cl)c(C)c(S(=O)(=O)Oc2ccccc2NC(=O)CCC(=O)O)c1Cl	-3.7	28.2*	5.0	0.4	-11.4
SMILES	DAGLB inhibitor	ARNT TACC3 PPI	HGIII-sPLA2 inh	NadD block	Neddyl block
CCNC(=S)NNC(=O)c1ccccn1	-1.3	67.5*	3.9	1.6	6.8
O=C(Nc1nc(-c2ccccn2)cs1)c1cccc(-n2cnnn2)c1	-0.4	70.5*	0.3	9.6	1.7
CC(C)(C)c1ccc(C(=O)N2CCN(c3ccc(N4CCOCC4)nn3)CC2)cc1	1.2	-44.3	-2.2	3.8	52.3*
COc1cccc(C(NC(C)=O)c2ccc3cccnc3c2O)c1 (configuration not stated)	3.7	99.8*	1.4	5.2	-2.4
C[C@H](O)C#Cc1ccc2c(c1)O[C@H](CN(C)C(=O)CC1CC1)[C@H](C)CN([C@H](C)CO)S2(=O)=O	/	-4.3	/	/	/
Nc1ccc(CCn2ccnc2)cc1	-1.7	62.8*	-4.5	34.3*	-2.8
CCCN1CCC2(CC1)C(C#N)=C(N)Oc1c2sc2nc(C)cc(C)c12	-2.1	11.7	-17.4	-5.3	-5.6
CCC(CO)Oc1cc(NCc2ccccc2)c2ncn(C(C)C)c2c1 (configuration not stated)	2.6	40.6*!	-0.1	2.9	-7.1
S=C(NCc1ccccn1)Nc1ccc(Cl)c(Cl)c1	-0.6	/	3.5	3.2	4.8
Cc1ccc(NC(=S)c2nc3ccccc3[nH]2)c(C)c1	-4.4	30.3	31.2*	3.2	-5.9
CCCCNc1nc(=S)[nH]c2cc(OC)c(OC)cc12	0.1	59.7*	12.5	-1.9	-35.0
COc1cc2[nH]c(=S)nc(NCCCOC(C)C)c2cc1OC	-1.2	54.9*	12.6	-4.9	-14.6
COc1ccc2oc(C(=O)OC(C)C(=O)N(C)c3ccccc3)c(C)c2c1 (configuration not stated)	-8.0	-4.8	-4.6	-6.7	56.1*
Cc1ccccc1NC(=O)Nc1ccc2c(c1)C(=O)N(C)[C@H]1CC[C@@H](CC(=O)O)O[C@@H]1CO2	/	-3.9	/	/	/
CN1CCN(c2ccccc2NC(=O)c2ccc(-c3ccc(Cl)c(Cl)c3)o2)CC1	-9.9	-2.4	-5.3	-4.9	37.9*
COC(=O)C1=C(C)NC(C)=C(C(=O)OC)C1C(=O)OCC(=O)N1c2ccccc2CC1C (configuration not stated)	0.8	-2.9	6.0	-1.5	45.7*!
Cc1cc(C)cc(-c2nnc(SCC(=O)Nc3cc(C)on3)o2)c1	-3.0	38.6	-6.8	-9.7	-166.7
COc1ccc(O)c(/C=N/NC(=O)c2ccc(CSc3nc(C)cc(C)n3)cc2)c1	2.3	9.4	7.9	33.9*	10.7
Cc1ccc(O)c(CNc2cnc3ccccc3c2)c1	2.3	10.0	-24.7	-2.3	38.9*
COc1ccccc1-c1ccc([C@H]2[C@H]3CN(Cc4ccncc4)CCCCN3[C@H]2CO)cc1	/	8.6	/	/	/
CC(C)C(C(=O)Nc1ncn[nH]1)N1C(=O)c2ccccc2C1=O (configuration not stated)	3.3	35.5*	4.7	0.6	1.9
Cc1ccn2c(NC3CCCC3)c(-c3ccccn3)nc2c1	1.6	30.8	16.2	-0.2	37.8*

From PubChem
